Test results reported in the supplement of paper PMC10849652.
Targets with a hit are over-represented here; the source holds about 7,900 in all. About 0.6% of all pairs of compound and target were hits.

Columns and labels:
Assay in all cases: log2 fold change, soluble protein after heating vs DMSO (PISA); higher = thermal stabilisation; K562 cells, 10 uM, 30 min; active = over 0.2 and 3.5 SD of the protein, either way, in both replicates (recomputed)
[1] = compound: CC[C@@H]1C(=O)N(C)c2cnc(Nc3ccc(C(=O)NC4CCN(C)CC4)cc3OC)nc2N1C1CCCC1
Method in brief: (§1)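 Soluble protein was defined as the supernatant after 21,000xg for 90 min. It came from K562 cells at 2×10^6 cells/mL given 10 μM compound for 30 min, heated in aliquots for 3 min across 48°C-58°C, pooled, and extracted in PBS with 0.5% NP-40 at 4°C, and was quantified by TMTpro 16plex LC-MS/MS with equalised channel sums. Thermal stability against control samples, from duplicates, is reported as log2 fold change.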

volasertib = compound: CC[C@@H]1C(=O)N(C)c2cnc(Nc3ccc(C(=O)N[C@H]4CC[C@H](N5CCN(CC6CC6)CC5)CC4)cc3OC)nc2N1C(C)C [volasertib]
Method in brief: as §1

[2] = compound: CC[C@H](C)N1C=C(C2=C(C=C(C=C21)C3=CN=C(C=C3)N4CCNCC4)C(=O)NCC5=C(C=C(NC5=O)C)C)C
Method in brief: as §1

epoxomicin = compound: CC[C@H](C)[C@@H](C(=O)N[C@@H]([C@@H](C)O)C(=O)N[C@@H](CC(C)C)C(=O)[C@]1(CO1)C)NC(=O)[C@H]([C@@H](C)CC)N(C)C(=O)C [epoxomicin]
Method in brief: as §1

[3] = compound: CCn1c(C(=O)N(C2CC2)C2CC2)cc2c3c(ncn3C)c(Nc3cc(C)n(C)n3)nc21
Method in brief: as §1

[4] = compound: CCn1cc(-c2ccnc3[nH]c(-c4cccc(CN(C)C)c4)cc23)c(-c2ccc(NC(=O)N(C)C)cc2)n1
Method in brief: as §1

[5] = compound: CN(C)CC(=O)Nc1ccc2[nH]c(=O)c3ccccc3c2c1
Method in brief: as §1

rosiglitazone = compound: CN(CCOC1=CC=C(C=C1)C[C@H]2C(=O)NC(=O)S2)C3=CC=CC=N3 (racemic) [rosiglitazone]
Method in brief: as §1

[6] = compound: CN1C2=C(C3=C1C(=O)N(N=C3)CC4=CC(=CC=C4)N)SC(=C2)S(=O)C
Method in brief: as §1

[7] = compound: CN1CCC(CNc2ccc3ncc(-c4cccc(OC(F)(F)F)c4)n3n2)CC1
Method in brief: as §1

saracatinib = compound: CN1CCN(CCOc2cc(OC3CCOCC3)c3c(Nc4c(Cl)ccc5c4OCO5)ncnc3c2)CC1 [saracatinib]
Method in brief: as §1

sotrastaurin = compound: CN1CCN(c2nc(C3=C(c4c[nH]c5ccccc45)C(=O)NC3=O)c3ccccc3n2)CC1 [sotrastaurin]
Method in brief: as §1

alvocidib = compound: CN1CC[C@H](c2c(O)cc(O)c3c(=O)cc(-c4ccccc4Cl)oc23)[C@H](O)C1 [alvocidib]
Method in brief: as §1

Tubastatin A = compound: CN1CCc2c(c3ccccc3n2Cc2ccc(C(=O)NO)cc2)C1 [Tubastatin A]
Method in brief: as §1

[8] = compound: CNC(=O)C1=CC=CC=C1NC2=NC(=NC=C2Cl)NC3=C(C=C(C=C3)N4CCOCC4)OC
Method in brief: as §1

defactinib = compound: CNC(=O)c1ccc(Nc2ncc(C(F)(F)F)c(NCc3nccnc3N(C)S(C)(=O)=O)n2)cc1 [defactinib]
Method in brief: as §1

rucaparib = compound: CNCc1ccc(-c2[nH]c3cc(F)cc4c3c2CCNC4=O)cc1 [rucaparib]
Method in brief: as §1

[9] = compound: CNc1nc(-c2ccc3c(N)n[nH]c3c2)cc(N2C[C@@H](C(=O)NC3CCCCC3)CC[C@H]2C)n1
Method in brief: as §1

encorafenib = compound: COC(=O)N[C@@H](C)CNc1nccc(-c2cn(C(C)C)nc2-c2cc(Cl)cc(NS(C)(=O)=O)c2F)n1 [encorafenib]
Method in brief: as §1

[10] = compound: COC(=O)[C@H](CCSC)NC(=O)C1=C(C=C(C=C1)NC[C@H](CS)N)C2=CC=CC=C2
Method in brief: as §1

Measured: log2 fold change

UBAP2L isoform 5 (UniProt Q14157)
UniProt Q14157, sequence (Q14157 whole entry, looked up): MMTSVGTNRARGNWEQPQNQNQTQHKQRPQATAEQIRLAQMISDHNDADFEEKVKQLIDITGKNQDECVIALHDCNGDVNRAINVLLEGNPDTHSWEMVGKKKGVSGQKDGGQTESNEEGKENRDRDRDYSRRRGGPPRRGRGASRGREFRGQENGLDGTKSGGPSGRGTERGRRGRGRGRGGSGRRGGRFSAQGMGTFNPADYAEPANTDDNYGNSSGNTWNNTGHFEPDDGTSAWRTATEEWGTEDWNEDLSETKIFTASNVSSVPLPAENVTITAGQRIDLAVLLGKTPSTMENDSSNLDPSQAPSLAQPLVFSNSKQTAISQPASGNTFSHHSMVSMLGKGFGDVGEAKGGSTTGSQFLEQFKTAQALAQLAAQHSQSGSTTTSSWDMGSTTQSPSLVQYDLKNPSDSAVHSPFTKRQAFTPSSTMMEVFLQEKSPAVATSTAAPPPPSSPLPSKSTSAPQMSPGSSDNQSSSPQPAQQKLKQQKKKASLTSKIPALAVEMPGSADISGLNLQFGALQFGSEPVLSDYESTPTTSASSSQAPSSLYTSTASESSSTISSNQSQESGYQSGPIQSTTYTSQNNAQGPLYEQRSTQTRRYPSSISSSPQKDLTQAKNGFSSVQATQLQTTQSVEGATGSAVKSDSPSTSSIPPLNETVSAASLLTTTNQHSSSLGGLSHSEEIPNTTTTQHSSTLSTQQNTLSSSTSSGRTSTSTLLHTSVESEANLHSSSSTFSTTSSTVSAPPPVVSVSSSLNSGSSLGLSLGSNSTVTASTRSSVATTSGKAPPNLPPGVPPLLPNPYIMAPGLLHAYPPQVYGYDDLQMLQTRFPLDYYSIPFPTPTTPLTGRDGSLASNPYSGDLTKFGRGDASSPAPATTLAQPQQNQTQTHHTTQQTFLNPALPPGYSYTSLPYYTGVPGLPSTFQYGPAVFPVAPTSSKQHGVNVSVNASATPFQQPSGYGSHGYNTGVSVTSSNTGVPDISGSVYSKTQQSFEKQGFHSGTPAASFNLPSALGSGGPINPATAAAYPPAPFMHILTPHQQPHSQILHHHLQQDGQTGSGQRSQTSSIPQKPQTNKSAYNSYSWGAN
inactive: [1] 0.005 | volasertib -0.023 | [2] -0.02 | epoxomicin -0.018 | [3] 0.019 | [4] 0.004 | [5] -0.035 | rosiglitazone -0.007 | [6] -0.039 | [7] 0.009 | saracatinib 0.017 | sotrastaurin 0.013 | alvocidib 0.038 | Tubastatin A -0.006 | [8] -0.096 | defactinib 0.009 | rucaparib 0.018 | [9] -0.006 | encorafenib -0.018 | [10] 0.015

TOE1 (UniProt Q96GM8)
active: [7] 0.35
inactive: [1] 0.067 | volasertib 0.154 | [2] -0.023 | epoxomicin -0.148 | [3] -0.067 | [4] 0.035 | [5] -0.043 | rosiglitazone -0.03 | [6] 0.107 | saracatinib 0.025 | sotrastaurin -0.016 | alvocidib 0.221 | Tubastatin A 0.031 | [8] 0.122 | defactinib 0.193 | rucaparib -0.066 | [9] 0.05 | encorafenib 0.017 | [10] 0.05

TSG101 (UniProt Q99816)
inactive: [1] -0.137 | [2] 0.036 | epoxomicin 0.065 | [3] -0.011 | [4] -0.021 | [5] 0.002 | rosiglitazone 0.023 | [6] -0.018 | [7] -0.124 | saracatinib -0.008 | sotrastaurin -0.047 | alvocidib -0.076 | Tubastatin A 0 | [8] 0.011 | defactinib -0.12 | rucaparib -0.006 | [9] -0.044 | encorafenib -0.007 | [10] -0.032
active: volasertib -0.268

TRAPPC8 (UniProt Q9Y2L5)
UniProt Q9Y2L5, sequence (Q9Y2L5 whole entry, looked up): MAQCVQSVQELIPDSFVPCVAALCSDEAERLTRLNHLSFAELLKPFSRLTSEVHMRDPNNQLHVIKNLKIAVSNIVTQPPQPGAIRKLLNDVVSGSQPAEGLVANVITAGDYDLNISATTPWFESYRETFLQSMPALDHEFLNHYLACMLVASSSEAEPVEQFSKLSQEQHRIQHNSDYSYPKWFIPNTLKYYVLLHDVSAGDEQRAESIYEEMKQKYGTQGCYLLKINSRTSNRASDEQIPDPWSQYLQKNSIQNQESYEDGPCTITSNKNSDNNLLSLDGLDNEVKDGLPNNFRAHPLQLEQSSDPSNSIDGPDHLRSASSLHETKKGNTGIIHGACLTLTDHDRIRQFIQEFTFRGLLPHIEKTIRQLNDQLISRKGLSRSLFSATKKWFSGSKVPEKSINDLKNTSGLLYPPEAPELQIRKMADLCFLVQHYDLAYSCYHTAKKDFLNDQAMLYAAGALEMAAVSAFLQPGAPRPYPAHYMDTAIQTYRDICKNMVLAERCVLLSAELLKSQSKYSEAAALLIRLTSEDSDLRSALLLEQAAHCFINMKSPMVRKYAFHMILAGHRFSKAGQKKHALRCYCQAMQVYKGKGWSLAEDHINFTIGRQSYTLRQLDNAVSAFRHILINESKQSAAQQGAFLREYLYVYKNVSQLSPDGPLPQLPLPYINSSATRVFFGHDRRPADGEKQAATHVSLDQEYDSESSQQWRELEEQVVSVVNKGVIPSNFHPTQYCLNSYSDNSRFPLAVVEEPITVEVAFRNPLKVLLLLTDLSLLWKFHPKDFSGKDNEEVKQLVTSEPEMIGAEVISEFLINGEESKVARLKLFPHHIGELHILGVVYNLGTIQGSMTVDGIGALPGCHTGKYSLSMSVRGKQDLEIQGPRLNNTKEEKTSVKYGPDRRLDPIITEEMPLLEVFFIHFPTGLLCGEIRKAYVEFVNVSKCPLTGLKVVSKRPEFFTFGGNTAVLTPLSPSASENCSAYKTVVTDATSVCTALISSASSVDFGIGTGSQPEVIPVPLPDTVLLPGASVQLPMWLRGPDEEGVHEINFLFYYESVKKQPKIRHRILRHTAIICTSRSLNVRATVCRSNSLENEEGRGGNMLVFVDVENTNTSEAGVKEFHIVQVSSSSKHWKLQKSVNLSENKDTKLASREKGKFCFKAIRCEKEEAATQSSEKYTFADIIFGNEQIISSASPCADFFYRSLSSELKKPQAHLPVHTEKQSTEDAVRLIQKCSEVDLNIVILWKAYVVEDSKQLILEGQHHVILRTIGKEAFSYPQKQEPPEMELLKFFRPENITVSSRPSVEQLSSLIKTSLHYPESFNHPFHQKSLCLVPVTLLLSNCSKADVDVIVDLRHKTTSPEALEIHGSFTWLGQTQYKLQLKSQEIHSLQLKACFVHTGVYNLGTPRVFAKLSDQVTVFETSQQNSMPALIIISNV
active: volasertib -0.287
inactive: [1] -0.092 | [2] 0.077 | epoxomicin 0.033 | [3] -0.023 | [4] -0.073 | [5] 0.015 | rosiglitazone 0.059 | [6] 0.04 | [7] -0.099 | saracatinib -0.017 | sotrastaurin -0.044 | alvocidib -0.055 | Tubastatin A -0.004 | [8] 0.014 | defactinib -0.104 | rucaparib 0.074 | [9] 0.008 | encorafenib 0.032 | [10] -0.032

UTP14A (UniProt Q9BVJ6)
UniProt Q9BVJ6, sequence (Q9BVJ6 whole entry, looked up): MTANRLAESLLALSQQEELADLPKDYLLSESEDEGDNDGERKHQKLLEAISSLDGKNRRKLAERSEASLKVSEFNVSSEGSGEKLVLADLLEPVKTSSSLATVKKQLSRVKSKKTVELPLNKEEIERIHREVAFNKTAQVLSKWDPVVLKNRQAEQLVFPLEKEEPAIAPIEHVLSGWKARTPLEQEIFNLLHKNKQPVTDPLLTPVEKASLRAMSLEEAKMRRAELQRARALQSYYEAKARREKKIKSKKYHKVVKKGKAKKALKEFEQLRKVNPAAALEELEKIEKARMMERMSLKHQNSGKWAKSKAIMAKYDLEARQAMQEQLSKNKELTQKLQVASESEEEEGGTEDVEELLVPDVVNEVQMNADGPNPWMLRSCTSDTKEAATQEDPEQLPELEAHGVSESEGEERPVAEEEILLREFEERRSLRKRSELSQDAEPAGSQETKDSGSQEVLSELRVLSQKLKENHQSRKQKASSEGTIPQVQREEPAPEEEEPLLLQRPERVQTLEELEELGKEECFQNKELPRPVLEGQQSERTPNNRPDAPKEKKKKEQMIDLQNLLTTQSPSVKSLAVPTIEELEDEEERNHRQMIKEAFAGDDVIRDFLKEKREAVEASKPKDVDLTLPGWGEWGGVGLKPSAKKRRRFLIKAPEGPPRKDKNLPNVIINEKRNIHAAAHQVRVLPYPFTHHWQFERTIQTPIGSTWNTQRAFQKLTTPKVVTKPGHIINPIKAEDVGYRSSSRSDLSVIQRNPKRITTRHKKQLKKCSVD
inactive: [1] 0.092 | volasertib 0.176 | [2] 0.028 | epoxomicin -0.144 | [3] 0.028 | [4] 0.106 | [5] -0.136 | rosiglitazone -0.106 | [6] 0.263 | [7] 0.106 | saracatinib -0.023 | sotrastaurin -0.017 | alvocidib 0.077 | Tubastatin A 0.163 | [8] 0.024 | defactinib 0.055 | rucaparib 0.15 | [9] 0.066 | encorafenib 0.124 | [10] 0.021

USP3 (UniProt Q9Y6I4)
active: [7] -0.379
inactive: [1] -0.173 | volasertib -0.325 | [2] 0.04 | epoxomicin -0.083 | [3] -0.051 | [4] -0.037 | [5] 0.063 | rosiglitazone 0.094 | [6] -0.077 | saracatinib 0.16 | sotrastaurin 0.074 | alvocidib -0.288 | Tubastatin A -0.181 | [8] -0.118 | defactinib -0.205 | rucaparib 0.042 | [9] 0.155 | encorafenib -0.008 | [10] -0.092

XRCC5 (UniProt P13010)
inactive: [1] -0.172 | volasertib -0.482 | [2] 0.207 | epoxomicin 0.069 | [3] -0.103 | [4] 0.009 | [5] 0.169 | rosiglitazone 0.114 | [6] 0.124 | [7] -0.087 | saracatinib -0.057 | sotrastaurin -0.332 | alvocidib -0.214 | Tubastatin A 0.173 | [8] -0.032 | defactinib -0.37 | rucaparib 0.07 | [9] 0.048 | encorafenib 0.21 | [10] -0.067

VPS16 (UniProt Q9H269)
active: volasertib -0.671
inactive: [1] -0.244 | [2] 0.042 | epoxomicin 0.045 | [3] 0.003 | [4] -0.072 | [5] 0.083 | rosiglitazone 0.113 | [6] 0.026 | [7] -0.316 | saracatinib 0.026 | sotrastaurin -0.171 | alvocidib -0.028 | Tubastatin A -0.001 | [8] -0.071 | defactinib -0.042 | rucaparib -0.049 | [9] -0.054 | encorafenib 0.196 | [10] -0.022

VPS50 (UniProt Q96JG6)
inactive: [1] -0.168 | [2] 0.08 | epoxomicin 0.009 | [3] -0.037 | [4] -0.026 | [5] 0.009 | rosiglitazone 0.008 | [6] 0.036 | [7] -0.101 | saracatinib -0.108 | sotrastaurin -0.089 | alvocidib -0.07 | Tubastatin A 0.036 | [8] 0.04 | defactinib -0.11 | rucaparib 0.033 | [9] -0.012 | encorafenib 0.1 | [10] -0.022
active: volasertib -0.415

UFM1 isoform 2 (UniProt P61960)
UniProt P61960, sequence (P61960 whole entry, looked up): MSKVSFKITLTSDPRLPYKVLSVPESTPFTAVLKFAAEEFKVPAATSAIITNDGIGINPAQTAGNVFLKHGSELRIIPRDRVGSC
inactive: [1] 0.116 | volasertib 0.012 | [2] 0.069 | epoxomicin 0.029 | [3] 0.034 | [4] -0.001 | [5] 0.114 | rosiglitazone -0.03 | [6] 0.004 | [7] -0.005 | saracatinib 0 | sotrastaurin 0.044 | alvocidib -0.037 | Tubastatin A -0.158 | [8] 0.022 | defactinib -0.065 | rucaparib -0.114 | [9] -0.024 | encorafenib 0.01 | [10] -0.082

TRAPPC3 (UniProt O43617)
UniProt O43617, sequence (O43617 whole entry, looked up): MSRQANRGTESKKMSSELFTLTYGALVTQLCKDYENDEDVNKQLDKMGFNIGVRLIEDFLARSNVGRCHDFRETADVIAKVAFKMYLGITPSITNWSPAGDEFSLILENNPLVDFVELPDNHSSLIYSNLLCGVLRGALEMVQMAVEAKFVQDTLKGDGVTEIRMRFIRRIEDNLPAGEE
inactive: [1] -0.019 | volasertib -0.118 | [2] -0.02 | epoxomicin -0.029 | [3] 0.047 | [4] 0.04 | [5] -0.016 | rosiglitazone -0.022 | [6] -0.051 | [7] -0.059 | saracatinib 0.063 | sotrastaurin 0.001 | alvocidib -0.071 | Tubastatin A -0.026 | [8] 0 | defactinib -0.072 | rucaparib -0.056 | [9] -0.014 | encorafenib 0.015 | [10] 0.013

TNFAIP8 isoform 4 (UniProt O95379)
inactive: [1] -0.015 | volasertib -0.414 | [2] 0.053 | epoxomicin 0.041 | [3] 0.07 | [4] -0.088 | [5] 0.022 | rosiglitazone 0.001 | [6] -0.084 | [7] -0.125 | saracatinib 0.009 | sotrastaurin -0.125 | alvocidib -0.072 | Tubastatin A 0.083 | [8] -0.046 | defactinib -0.033 | rucaparib -0.04 | [9] -0.064 | encorafenib -0.016 | [10] -0.015

XIAP (UniProt P98170)
UniProt P98170, sequence (P98170 whole entry, looked up): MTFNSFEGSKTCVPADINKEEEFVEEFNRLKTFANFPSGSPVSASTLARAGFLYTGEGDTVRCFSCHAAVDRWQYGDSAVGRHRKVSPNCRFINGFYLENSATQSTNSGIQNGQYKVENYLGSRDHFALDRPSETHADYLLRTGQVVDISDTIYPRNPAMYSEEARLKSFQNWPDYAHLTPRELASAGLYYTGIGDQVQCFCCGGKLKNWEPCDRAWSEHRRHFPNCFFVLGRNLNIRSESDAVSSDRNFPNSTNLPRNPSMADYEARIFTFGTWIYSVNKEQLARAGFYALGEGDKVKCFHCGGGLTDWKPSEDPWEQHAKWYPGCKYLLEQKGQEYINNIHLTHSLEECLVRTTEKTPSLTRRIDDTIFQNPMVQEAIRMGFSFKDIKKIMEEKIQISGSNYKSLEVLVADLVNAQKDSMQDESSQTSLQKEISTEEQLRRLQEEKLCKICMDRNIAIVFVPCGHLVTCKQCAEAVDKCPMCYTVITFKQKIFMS
inactive: [1] -0.135 | [2] 0.094 | epoxomicin 0 | [3] -0.029 | [4] 0 | [5] 0.071 | rosiglitazone 0.043 | [6] -0.101 | [7] -0.131 | saracatinib -0.149 | sotrastaurin -0.119 | alvocidib -0.108 | Tubastatin A 0.002 | [8] -0.033 | defactinib -0.12 | rucaparib 0.107 | [9] -0.075 | encorafenib 0.081 | [10] 0.033
active: volasertib -0.457

TXNL1 (UniProt O43396)
UniProt O43396, sequence (O43396 whole entry, looked up): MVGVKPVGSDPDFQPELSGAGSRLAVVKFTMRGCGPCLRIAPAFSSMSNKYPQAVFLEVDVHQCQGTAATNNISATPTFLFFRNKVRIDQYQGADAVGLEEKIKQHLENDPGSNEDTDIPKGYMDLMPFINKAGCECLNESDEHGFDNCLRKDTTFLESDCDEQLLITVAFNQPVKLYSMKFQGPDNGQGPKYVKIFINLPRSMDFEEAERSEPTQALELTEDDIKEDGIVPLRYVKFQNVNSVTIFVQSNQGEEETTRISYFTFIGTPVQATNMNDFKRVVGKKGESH
inactive: [1] -0.104 | volasertib -0.163 | [2] 0.044 | [3] -0.018 | [4] -0.031 | [5] 0.027 | rosiglitazone 0.01 | [6] -0.018 | [7] 0.011 | saracatinib -0.008 | sotrastaurin -0.068 | alvocidib -0.1 | Tubastatin A 0.215 | [8] 0.034 | defactinib -0.085 | rucaparib 0.019 | [9] 0.024 | encorafenib 0.062 | [10] -0.045
active: epoxomicin 0.295

TOM1 isoform 2 (UniProt O60784)
UniProt O60784, sequence (O60784 whole entry, looked up): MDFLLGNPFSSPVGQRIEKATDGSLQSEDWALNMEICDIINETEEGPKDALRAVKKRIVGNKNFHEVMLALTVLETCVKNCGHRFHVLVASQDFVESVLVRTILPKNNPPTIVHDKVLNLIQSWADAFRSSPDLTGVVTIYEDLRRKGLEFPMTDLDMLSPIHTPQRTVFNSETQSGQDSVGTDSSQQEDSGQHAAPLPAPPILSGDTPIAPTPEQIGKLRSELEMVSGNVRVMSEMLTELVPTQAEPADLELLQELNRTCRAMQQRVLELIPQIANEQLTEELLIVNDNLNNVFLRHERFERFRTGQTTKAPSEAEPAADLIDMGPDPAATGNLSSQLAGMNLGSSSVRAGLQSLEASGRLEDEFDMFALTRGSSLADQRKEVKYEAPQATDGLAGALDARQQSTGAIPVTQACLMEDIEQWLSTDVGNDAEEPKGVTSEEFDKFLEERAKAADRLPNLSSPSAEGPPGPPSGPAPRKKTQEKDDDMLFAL
inactive: [1] -0.056 | volasertib -0.196 | [2] 0.037 | epoxomicin -0.035 | [3] -0.018 | [4] -0.082 | [5] 0.026 | rosiglitazone 0.001 | [6] 0.006 | [7] -0.274 | saracatinib 0.033 | sotrastaurin -0.132 | alvocidib 0.001 | Tubastatin A 0.132 | [8] -0.025 | defactinib -0.087 | rucaparib -0.024 | [9] -0.043 | encorafenib 0.009 | [10] 0.089

TRAPPC2L (UniProt Q9UL33)
UniProt Q9UL33, sequence (Q9UL33 whole entry, looked up): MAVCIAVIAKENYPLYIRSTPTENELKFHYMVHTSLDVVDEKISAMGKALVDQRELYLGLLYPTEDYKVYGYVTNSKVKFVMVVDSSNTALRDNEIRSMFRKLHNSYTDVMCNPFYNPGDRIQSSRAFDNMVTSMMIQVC
active: [8] -0.376
inactive: [1] -0.109 | volasertib -0.065 | [2] 0.008 | epoxomicin 0.06 | [3] -0.076 | [4] -0.042 | [5] 0.128 | rosiglitazone 0.053 | [6] 0.007 | [7] 0.001 | saracatinib -0.07 | sotrastaurin -0.101 | alvocidib -0.015 | Tubastatin A 0.011 | defactinib -0.032 | rucaparib 0.03 | [9] -0.026 | encorafenib 0.012 | [10] -0.042
